# Measured values from ChEMBL document CHEMBL4513216, “Probing the Open Global Health Chemical Diversity Library for Multistage-Active Starting Points for Next-Generation Antimalarials” (ACS Infect Dis, 2020).
# Among all 68,000 compounds or so, about 2,700 (4%) showed an effect of 50% or more. Many of the other results were omitted from the sample, so strong results are more common in it than they were.
# Tested on: Plasmodium berghei
# Assay: Screen against P. berghei liver stage (PbLuc), transformed with Luciferase, at 2uM
# Format: functional, HepG2
# Conditions: tested at 2 uM
row,SMILES,INHIBITION [%]
1,Cc1ncc(CN2CCN(C(=O)N(C)C)[C@@H]3CS(=O)(=O)C[C@@H]32)cn1,55.99
2,O=C(Nc1ccccc1)N1C[C@@H]2C[C@H](C(=O)N3CCOCC3)[C@H](C1)O2,24.15
3,O=C1CC(c2ccc(O)cc2)c2c(n3ccsc3nc2=O)N1 (centres undefined),37.87
4,Cc1ncccc1NC(=O)C1=NOC2(CCN(Cc3nccs3)C2)C1 (centres undefined),16.87
5,COc1ccc(Cl)cc1S(=O)(=O)N(C)CC(=O)Nc1cccnc1,-66.51
6,Cc1noc(C)c1-c1cncc(C2CCCN2Cc2c[nH]cn2)n1 (centres undefined),28.23
7,O=C(NC1CC1)[C@H]1CC[C@@H]2[C@@H](CCN2c2ncc(F)cn2)O1,1.07
8,O=C(CCOc1cccc(F)c1)N1CCCC1Cn1cccn1 (centres undefined),8.37
9,CC(C)(C)c1cnc(CNc2cccc(Cn3cnnc3)c2)o1,-3.4
10,CSc1ccccc1C(=O)N(C)C1CCCN(CCc2ccccc2)C1 (centres undefined),-1.89
11,CN(C(=O)Cc1cccs1)C1CCN(c2ccccn2)CC1,16.89
12,CCc1nccn1-c1cncc(C2CCCN2)n1 (centres undefined),-21.99
13,CNC(=O)CN1CCCC12CCN(C(=O)c1ccsc1)CC2,24.15
14,c1cnnc(N[C@@H]2CC[C@@H]3CN(Cc4c[nH]c5ccccc45)C[C@@H]32)c1,-2.96
15,Cc1nc(NCC(O)CN2CCCCCC2)c2c(C)noc2n1 (centres undefined),30.87
16,CCCn1nc2c(cc1=O)CN(CCN1CCCC1=O)CC2,-33.39
17,COc1ccc(C[C@H]2CN(C(=O)c3ccc(C)nc3)CC[C@@H]2OC)cc1,15.57
18,COC1(CNC(=O)c2ccc(Cl)c(Cl)c2)CCSC1 (centres undefined),-26.56
19,CCNC(=O)N(C)C(c1cccc(F)c1)c1ccccn1 (centres undefined),51.21
20,Cc1cc(-c2cc(S(=O)(=O)N3C[C@H](C4CC4)[C@@H](N)C3)c(C)s2)on1,14.95
21,CC(C)N(Cc1ccc(C#N)cc1)Cc1nnsc1Cl,22.34
22,CC[C@@H]1N(Cc2ccccn2)CCC[C@]12CCC(=O)N2CCOC,51.05
23,Cc1ccc(-c2cn[nH]c2C2CCCN(c3ccnc(C)n3)C2)cc1 (centres undefined),-8.3
24,CC(C)(C)OC(=O)N1CCN(C(=O)c2cnn3c2OCCC3)CC1,-14.01
25,COc1ccc(CN2CCn3cc(CN4CCCCC4)nc3C2)cc1,-5.87
26,CCCN(CC(F)F)c1cc(COC)nc2ncnn12,-6.73

row,SMILES,INHIBITION [%]
1,CCc1ccc(C(=O)Nc2cccc(CN3CCCC3C(N)=O)c2)cc1 (centres undefined),10.61
2,Cc1nn(C)c(Cl)c1C1CCCN1C(=O)c1ccc(O)nc1 (centres undefined),-36.73
3,O=S(=O)(NC1CCC12CCN(CC1CCOCC1)CC2)c1ccccc1 (centres undefined),51.36
4,Cc1cc(C)n(CC2CCCN2Cc2ncc(C(C)(C)C)o2)n1 (centres undefined),-11.91
5,O=C([C@H]1CCCO1)N1CCc2ncnc(NC3CC3)c2CC1,-15.36
6,Cc1ccc(CN2CCc3[nH]nc(C(=O)N4CCNC(=O)C4)c3C2)s1,57.85
7,CN(C)CCN1CC[C@@H]2O[C@@H](COCC(=O)N3CCCC3)CC[C@@H]21,-30.82
8,CCN(CC1CCOC1)C(=O)Nc1ccc(N2CCOCC2)nc1 (centres undefined),-25.45
9,Cc1nc(-c2ccccc2C)n(CC(=O)NC2CCCC2)n1,31.57
10,CCc1nnc(Nc2cc(C)nc(C3CCN(c4ncccn4)C3)n2)s1 (centres undefined),-10.89
11,CCC(=O)NCCc1cc(N2CCN(C(C)=O)CC2)nc(C2CC2)n1,-28.81
12,CNC(=O)c1cccc(NC(=O)NC(C)CCc2cccn2C)c1C (centres undefined),-54.27
13,Cc1ccc(O)c(C(=O)N2CCOCC2c2c(C)n[nH]c2C)c1 (centres undefined),24.02
14,CNC(=O)C1(c2cnccn2)CCCN1C(=O)c1ccccn1 (centres undefined),-3.55
15,CC(C)n1nccc1NC(=O)NCCc1nc2ccc(F)cc2n1C,2.9
16,COc1cccc(NC(=O)N(CCO)Cc2ccsc2)c1,-75.39
17,CCc1ncncc1C(=O)N1CCCC(n2nc(C)nc2C)C1 (centres undefined),-26.85
18,COCCN(Cc1ccoc1)S(=O)(=O)c1ccc(F)c(C)c1,-10.1
19,CC(=O)Nc1cc(C(=O)N2CCOCC2c2ccc(C)o2)ccc1F (centres undefined),44.99
20,Cc1nn2cnnc2c(C)c1CCC(=O)Nc1nc2c(s1)CCC2,-4.37
21,CC(C)(C)c1cnc(CN2C(=O)CC3(CCSC3)C2=O)o1 (centres undefined),53.99
22,Cc1cc(C(=O)N2CCc3c(ncn3CCc3ccccc3)C2)on1,50.59
23,CN(C)Cc1nnc(C2CCCN(c3nccc4ccccc34)C2)n1C (centres undefined),63.01
24,CC(C(=O)N1CCn2cncc2C1)N1CCCC1 (centres undefined),17.2
25,CC(C)n1nc(Cn2cccn2)c2c1CN(CC1CCOC1)C2 (centres undefined),20.2
26,CC1=C(C(=O)NCCc2n[nH]c3c2CCCC3)C(C)NC(=O)N1 (centres undefined),-18.23

row,SMILES,INHIBITION [%]
1,CC1=Nc2c(c(=O)[nH]n2C(C)C)C(c2ccc3c(c2)n(C)c(=O)n3C)S1 (centres undefined),53.71
2,CN(C)C(=O)CO[C@H]1CO[C@@]2(CCN(Cc3ccsc3)C2)C1,-9.99
3,Cc1ccc2c(c1)C(=O)NCC1(CCN(Cc3ccccc3)CC1)O2,34.9
4,Cc1cc(CN(C)C(=O)CN2CC3(CCNCC3)OC2=O)n(C)n1,24.12
5,COCCc1ncc(CN2C[C@@H](C(=O)O)[C@H](C(C)C)C2)cn1,-59.6
6,CC(C)n1cnc(C2CN(C)c3ccc(C(=O)NC4CCCC4)cc32)n1 (centres undefined),9.36
7,CCOCCn1c(=O)[nH]c2cc(C(=O)N(C)Cc3nc(C)c[nH]3)ccc21,11.64
8,CC(=O)N1CCC(c2ccnc(Nc3cnccn3)n2)C1 (centres undefined),28.45
9,O=C(O)Cn1ccc(=O)c2cc(F)ccc21,3.88
10,CCc1nnc2n1CCN(C(=O)c1cc3cc(C)ccc3[nH]1)C2,37.68
11,O=C(N1CCCC1)N1CCC[C@]2(C[C@@H](OCc3ccncc3)CO2)C1,-12.23
12,COCCNC(=O)C(C)n1nc(-c2ccc(C)o2)cc(N)c1=O (centres undefined),-21.09
13,Cn1cncc1CN1C[C@@H]2OCCN(c3ncccn3)[C@@H]2C1,25.02
14,Cc1c(C(=O)N2CC(=O)N(C)C2)nnn1-c1cccc2cccnc12,57.5
15,COCCc1noc(CN2CCOC(Cn3nc(C)cc3C)C2)n1 (centres undefined),-85.26
16,Cc1ccc(CN2CCCC3(CCCN3S(C)(=O)=O)C2)s1 (centres undefined),51.26
17,COc1ccccc1CC(=O)N1CCCC1Cn1nc(C)cc1C (centres undefined),-43.79
18,CC1CN(C)CCN1C(=O)c1ccn(-c2ccccc2)n1 (centres undefined),23.42
19,Cc1cc(CN2CCN(CC(O)c3ccc4c(c3)OCO4)CC2)no1 (centres undefined),-19.1
20,COc1ccc(NC(=O)c2nc3ccccc3n(C)c2=O)cc1OC,9.85
21,CNc1ccnc(N2C[C@H]3CC[C@@H](C2)N(CCOC)C3=O)n1,40.51
22,CCCc1ccc2oc(C(=O)N3CCN(CCOC)CC3)c(C)c2c1,-28.65
23,Cc1cc(C)n(C2CCN(Cc3c(-c4cc(C)on4)nn(C)c3Cl)C2)n1 (centres undefined),-11.77
24,COC(=O)[C@@H]1Cc2ncn(C)c2CN1S(=O)(=O)c1ccc(Cl)cc1,57.85
25,CS(=O)(=O)N1CCc2sc(C(=O)NCc3ccccc3)cc21,38.62
26,COc1ncc(C2CC(=O)NCc3nc4ccccn4c32)cn1 (centres undefined),-36.24

row,SMILES,INHIBITION [%]
1,COc1ccccc1CC(=O)N1CCC(NCc2cccnc2)CC1,-135.87
2,c1ccc2oc(N3CCCC4(CCOC4)C3)nc2c1 (centres undefined),-14.46
3,O=C(NCC1CC1)C1CN(C(=O)c2cccc(Cl)c2)CC12CCOCC2 (centres undefined),71.99
4,O=C(NCCCc1nc(=O)[nH][nH]1)Nc1cccc(F)c1,52.85
5,CCOCCN1CCN(Cc2nnc(C3CC3)o2)CC1,51.7
6,CNC(=O)NC(=O)Cn1cc(-c2ccccc2)cn1,54.92
7,Cc1nn(C)c(C)c1C1CCCN1Cc1cccc(OCC(N)=O)c1 (centres undefined),35.94
8,CCOc1cccc(C(=O)Nc2ccn(CC)n2)c1,6.64
9,Cc1ccc(CN2C[C@H](N3CCOCC3)[C@@H]3OCCC[C@@H]32)o1,63.23
10,COc1c(CNCCNC(=O)c2ccccc2)c(C)nn1C,33.82
11,Nc1cc(CCC2CN(Cc3ccc4c(c3)OCCO4)CCO2)ccn1 (centres undefined),23.87
12,Cn1cnc2c1CCN(c1ccnc(-c3ccccc3)n1)C2,56.33
13,c1ccc(OCC2CC2)c(CNC2CCc3ncnn3C2)c1 (centres undefined),54.2
14,Cc1cccc(CSc2nnc(C)n2CC(N)=O)c1,20.41
15,Cn1nc(Cn2ccnc2)c2c1CN(Cc1ccoc1)C2,4.26
16,Cc1cccc(C(=O)NCc2ccccc2)n1,5.09
17,Fc1ccc(C(CNc2ccncn2)N2CCCC2)cc1 (centres undefined),30.93
18,OC1(CN2CCC(Oc3cccc(C(F)(F)F)c3)CC2)CCNC1 (centres undefined),-16.56
19,N#Cc1cccc(CN2CC3(CCCCN3c3cncnc3)CC2=O)c1 (centres undefined),-29.69
20,CCCc1cc(=O)[nH]c(SCc2ccccn2)n1,4.95
21,CSc1cccc(CN(C)C(=O)Nc2nc(C)n(C)n2)c1,4.12
22,O=c1c2ccc(C(F)(F)F)cc2ncn1CCCN1CCCCC1CO (centres undefined),-13.49
23,COc1ccc(N2CCC(N(C)C(=O)Nc3ccncc3)CC2)cc1,-18.09
24,CCCC1C=CCN1C(=O)c1cc(COc2ccc3c(c2)OCO3)[nH]n1 (centres undefined),5.15
25,COc1ccccc1CC(=O)N1CCCC(n2nc(C)nc2C)C1 (centres undefined),59.23
26,Cc1noc(C)c1CN1CC2(CCCCN2C)CC1=O (centres undefined),21.57
